Screening data deposited in PubChem by National Center for Advancing Translational Sciences (NCATS).
In the library only some 5% were active in any assay of this set; here they are far more common.
HEK293 cAMP ctrl: raises cAMP in parental HEK293 cells, TSHR agonist counter-screen. Potency, µM (series often up to 57.1 µM), without a hit: at the highest dose activation, most hits filed as activators. parental HEK293 CNG cAMP sensor, membrane potential fluorescence. actives 2.5% (n = 73,000); further: % of control where 0% means no effect; nearly all actives have a fitted effect of over 55% in size
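Parental HEK 293 cells stably expressing a modified CNG channel (no TSHR) report cAMP rise as membrane depolarization. Membrane potential dye with 100 uM RO 20-1724 was loaded for 60 min at room temperature, then compound added for 30 min; fluorescence read at 590 nm.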
TSHR ag: agonists of human thyroid stimulating hormone receptor; P16473; HEK293-CNG-TSHR cells (CNG channel as cAMP sensor), membrane potential dye, cAMP; Potency, µM (titrated, usually from 57.1 µM), for inactives: at the highest dose activation, usual class: activators; actives 0.48% (n = 73,000); AID 926; active means well fitted activation curve with a large enough effect in the main read-out, with a control signal flat, not every such curve was filed as active; inconclusive means small, poorly fitted or top-dose-only effect, or a change in a side signal; inactive means no such curve, though single readings can be large or run the other way; % of control where 0% means no effect;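 further: the control signal comes from parental cells without the receptor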
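HEK 293 cells stably expressing TSHR and a cAMP-gated CNG channel; parental CNG-only cells as counterscreen. Cells preloaded 60 min with membrane potential dye plus 100 uM RO 20-1724, then compound 30 min; fluorescence read at 590 nm.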
CRE Fsk mod: CRE-bla signaling modulation under forskolin stimulation; CHO CRE-bla reporter (cAMP response element driving beta-lactamase), forskolin EC10, beta-lactamase ratio; Potency, µM (titrated, usually from 38.2 µM), without a hit: top-dose activity change, negative = inhibition, most hits filed as activators; actives 2.5% (n = 71,000); active means well fitted activation curve with a large enough effect in the signal ratio, with a control signal flat, not every such curve was filed as active; inconclusive means small, poorly fitted or top-dose-only effect, or effect the other way, or a change in a side signal; the % refers to the signal ratio; further: % of control where 0% means no effect
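qHTS titration format; CRE-bla CHO reporter; stimulus EC10 NKH 477, a water-soluble forskolin. Read: CCF4 460/530 nm ratio. Potency expressed as AC50 for activators or inhibitors.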
Caspase-1 inhib: blocks human caspase-1 allosterically or competitively; Caspase-1 enzyme, Ac-WEHD-AFC fluorogenic rate; Potency, µM (series often up to 57.5 µM), for the others: top-dose activity change, negative = inhibition, hits mostly inhibitors; actives 0.03% (n = 75,000); AID 900;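 further: plate controls were vehicle for no effect and no substrate for full effect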
USP2a inhib: blocks human ubiquitin-specific protease USP2a. USP2a enzymatic assay, qHTS inhibition. Potency, µM (highest dose often 38.3 µM), for inactives: at the highest dose activity change, negative = inhibition, actives largely listed as inhibitors. O75604. AID 927. actives 0.1% (n = 60,000); further: nearly all actives have a fitted effect of over 60% in size
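Inhibition is measured in a cell-free coupled assay with 20 nM USP2 core, 20 nM Ub-PLA2 and 20 uM NBD C6-HPC, 2.5 h incubation. Activity normalized to NEM control.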
Caspase-7 inhib: caspase-7 (human) inhibition, allosteric or competitive; P55210; recombinant caspase-7, Ac-DEVD-AFC fluorescence rate; Potency, µM (titrated, usually from 57.5 µM), for the others: top-dose activity change, negative = inhibition, actives largely listed as inhibitors; actives 0.02% (n = 75,000); active means well fitted inhibition curve with a large enough effect in the main read-out, with a control signal flat, not every such curve was filed as active; inconclusive means small, poorly fitted or top-dose-only effect, or a change in a side signal; further: % of control where 0% means no effect
* hit, by the source's call; ? = inconclusive; . = no result given; [ ] = remark or other dose. Unless noted, the call rests on the fitted dose curve; in most records, active means well fitted curve in the direction sought with a large enough effect; inconclusive means small, poorly fitted or top-dose-only effect, or another doubt; inactive means no such curve, though single readings can be large; an effect the other way counts as inactive or inconclusive. Potency means the concentration at half of the fitted maximal effect.

SMILES	HEK293 cAMP ctrl	TSHR ag	CRE Fsk mod	Caspase-1 inhib	USP2a inhib	Caspase-7 inhib
COc1ccc2c(c1)CCC1C2CC[C@]2(C)[C@H](NCCCCCCN3C(=O)C=CC3=O)CC[C@@H]12 (stereo partly specified)	1%	9%	0%	3%	6%	-1%
S[C@@H]1CCCN(Cc2ccccc2)C1	19%[11.4 µM]	0%[11.4 µM]	-16%[7.6 µM]	-3%[11.5 µM]	.	1%[11.5 µM]
C=CCn1cnc2c(c1=O)c1nc3ccccc3nc1n2/N=C/c1cccc(OC)c1OC	-8%	-6%	?	0%	11%	-1%
Cc1cc(NC(=O)CSc2nnc(COc3ccccc3)n2Cc2ccco2)no1	-8%	-3%	7%	-4%	-4%	0%
CCOC(=O)C1CCN(S(=O)(=O)c2cn(C)c(=O)n(C)c2=O)CC1	16µM*	?	-6%	-11%	.	-4%
Cc1cccc(NC(=O)c2sc3nc(-c4ccc(F)cc4)cn3c2C)n1	20µM*	?	?	.	34%	-25%
O=C(O)CCNc1ccccc1C(=O)O	6%[11.4 µM]	0%[11.4 µM]	9%[7.6 µM]	0%[11.5 µM]	.	1%[11.5 µM]
Cc1ccc(-n2nnc3c(=O)n(CC(=O)OCc4ccccc4)cnc32)cc1	25µM*	?	12%	-3%	.	-10%
Cc1nc2ccccc2c(=O)n1/N=C/c1ccncc1	-7%	-7%	25%	0%	5%	0%
CC(C)Cc1cc(-c2ccco2)c(C#N)c(N)n1	?	?	1.6µM*	-7%	17%	-8%
O=C(Cn1cnc2c(cnn2-c2ccccc2)c1=O)OCc1ccccc1	?	?	3%	-2%	-5%	-2%
COc1ccc(Oc2ncc3nc(-c4ccc(OC)cc4)c(=O)n(Cc4cccs4)c3n2)cc1	?	?	?	.	126%	?
O=C(Nc1ccc2c(c1)OCO2)c1cccc2c1C(=O)N(Cc1cccnc1)C2	-5%	23%	?	-3%	35%	-9%
COCCn1c(=O)c(-c2cc(F)cc(F)c2)nc2cnc(N(C)C)nc21	15%	1%	10µM*	.	-11%	?
COc1ccc2c(c1)Cc1sc(NC(=O)c3cccs3)nc1-2	-22%	8%	-23%	32µM*	34%	?
CC1CN(Cc2nc3c(c(=O)n(C)c(=O)n3C)n2CC(=O)c2ccccc2)CC(C)O1 (stereo unspecified)	?	?	14%	-3%	4%	-2%
COC(=O)N1CCC[C@@]2(CCN(C(c3ccccc3)c3ccccc3)C2)C1	7.9µM*	?	-5%	-6%	21%	-1%
COc1ccc(Oc2ncc3nc(-c4cccs4)c(=O)n(Cc4cccs4)c3n2)cc1	?	?	3.2µM*	.	164%	?
Cn1c(C(=O)NCC2CCCO2)cc2c(=O)n3ccccc3nc21 (stereo unspecified)	4%	-5%	2.5µM*	.	-1%	?
O=c1sc2ccccc2n1COc1ccccc1	25µM*	?	-2%	-5%	-1%	-4%
N=C(N)SCc1cccc2c(=O)cc(-c3ccccc3)oc12	1%[11.4 µM]	2%[11.4 µM]	15%[7.6 µM]	-2%[11.5 µM]	.	0%[11.5 µM]
